Assay outcomes (PubChem BioAssay)
RORgamma inh – inhibitors of mouse ROR gamma transcriptional activity; Drosophila S2 Gal4-RORgamma UAS-luciferase reporter, 20 h; Potency, µM (doses to about 53.6 µM), for inactives: at the highest dose activity change, negative = inhibition, usual class: inhibitors; actives 5.4% (n = 310,000); AID 2551; note: potency is the fitted concentration of half-maximal effect; % is set by controls: 0 for no effect and ±100 for the full control effect; nearly all actives have a fitted effect of over 60% in size
Target sequence (P51450 whole entry, looked up, the tested form may be a part): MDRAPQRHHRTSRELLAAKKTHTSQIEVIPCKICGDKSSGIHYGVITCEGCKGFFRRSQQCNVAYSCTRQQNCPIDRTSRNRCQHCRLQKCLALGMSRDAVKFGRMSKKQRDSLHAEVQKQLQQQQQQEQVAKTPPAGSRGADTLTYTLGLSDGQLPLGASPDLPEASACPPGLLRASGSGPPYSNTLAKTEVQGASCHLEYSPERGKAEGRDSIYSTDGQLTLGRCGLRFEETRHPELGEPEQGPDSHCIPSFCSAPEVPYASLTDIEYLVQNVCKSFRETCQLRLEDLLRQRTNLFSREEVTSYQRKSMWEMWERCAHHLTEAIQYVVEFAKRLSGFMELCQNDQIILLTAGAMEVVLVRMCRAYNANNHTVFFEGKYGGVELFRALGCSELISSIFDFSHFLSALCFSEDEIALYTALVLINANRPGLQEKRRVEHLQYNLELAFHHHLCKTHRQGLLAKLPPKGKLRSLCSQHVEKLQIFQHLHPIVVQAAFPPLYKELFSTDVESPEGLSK
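Compounds are pin-transferred onto Drosophila Schneider cells expressing a copper-inducible Gal4–ROR gamma transactivation domain fusion. After 1 hr, copper sulfate is added to 700 uM final; luciferase is read 20 hr later.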
ERG Ets-DNA blk – ERG Ets/DNA interaction inhibition | P11308 | fluorescence polarization, His-ERG Ets domain / labelled DNA | Potency, µM (titrated, usually from 76.9 µM), inactives show at the top dose FP activity, negative = inhibition, actives largely listed as inhibitors | actives 0.028% (n = 370,000); active = well fitted inhibition curve with a large enough effect in the polarisation, with a control signal flat; inconclusive = small, poorly fitted or top-dose-only effect, or effect the other way, or a change in a side signal; inactive = no such curve, though single readings can be large or run the other way; the % refers to the polarisation;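 note: polarization taken with two DNA probes labelled with fluorescein and Texas red; potency is the fitted concentration of half-maximal effect; % of control where 0% means no effect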
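His-tagged ERG Ets domain (1 uM in the protein solution; 300mM KCl, 50mM Tris-HCl, 1mM EDTA, 1mM DTT, pH 7.5) received compound, then a probe mix of 5 nM fluorescein-DNA and 100nM Texas-615-DNA. Fluorescence polarization was read for both dyes.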
VP16 counter – inhibits Gal4-VP16 luciferase reporter, ROR gamma counter-screen; Drosophila S2 Gal4-VP16 UAS-luciferase, luminescence, 20 h; Potency, µM (doses to about 53.6 µM), for the others: at the highest dose activity, negative = inhibition, usual class: inhibitors; actives 3.5% (n = 310,000); AID 2546;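 note: Gal4-VP16 expression switched on by copper sulfate through the metallothionein promoter; potency is the fitted concentration of half-maximal effect; % is set by controls: 0 for no effect and ±100 for the full control effect; nearly all actives have a fitted effect of over 50% in size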
Giardia killer – kills Giardia lamblia. actives 0.15% (n = 340,000). AID 540267. activity change, % at 7.66 µM, hits read low. Giardia lamblia trophozoite viability; in the data active = activity change below about -80%; inconclusive = between about -30% and that limit;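 note: parasites exposed to compound for two days anaerobically before the ATP read; % is set by controls: 0 for no effect and ±100 for the full control effect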
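Killing of trophozoites was scored by loss of ATP luminescence after a 48 hrs anaerobic exposure to compounds at 37 deg C, using 100 cells per well.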
a7 integrin act – integrin-mediated muscular dystrophy alleviation activation. alpha7betagal myoblasts, beta-gal FDG fluorescence, 48 h. Potency, µM (titrated, usually from 38.3 µM), without a hit: at the highest dose activation, usual class: activators. actives 0.064% (n = 350,000);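 note: potency is the fitted concentration of half-maximal effect; 100% = response of the positive control SU9516; nearly all actives have a fitted effect of over 60% in size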
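Alpha7betagal+/- myoblasts (passage 13) were plated 16-24 hr, then exposed to compounds (1:260 dilution of DMSO stock) for 48 hours at 37C. After MPER lysis, β-galactosidase reporter activity was read as FDG fluorescence (ex 480/em 540) after 30 minutes.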
* marks the source's active call; other numbers are inactive results; ? = inconclusive; . = no result given; ! = not confirmed by another sample; [ ] = remark or other dose. This is one part of a sample in which hits are shown more often than they occur. Unless noted, calls come from the whole dose curve; as a rule, active = well fitted curve in the direction sought with a large enough effect; inconclusive = small, poorly fitted or top-dose-only effect, or another doubt; inactive = no such curve, though single readings can be large; an effect the other way counts as inactive or inconclusive.

SMILES | RORgamma inh | ERG Ets-DNA blk | VP16 counter | Giardia killer | a7 integrin act
O=C(NCCCN1CCN(c2ccc(F)cc2)CC1)c1ccc2nc(Cc3ccccc3)oc2c1 | . | -0.9% | . | . | .
CNc1ncnc2c1cnn2C1CCCCO1 (centres undefined) | . | 7.6% | . | 9.8 | 12.5%
COc1ccc(CNC(=S)N/N=C(/C)c2ccccc2)cc1 | 8.91µM* | -11.5% | ? | -2.9 | -20.5%
CCOC(=O)CCN1C(=O)[C@H]2[C@H]3[C@H](O)[C@H](O)C/C(=N/NC(=O)OCc4ccc(OC)cc4)[C@@H]3CC[C@@H]2C1=O | -1.8%[10 µM] | . | -11.2%[10 µM] | . | .
O=C(CSc1ccc(Cl)cc1)N/N=C/c1ccc([N+](=O)[O-])o1 | -20.5% | -2.2% | ? | -94.6* | -54.2%
CC(C)CC(=O)NC(=S)N1CCN(c2ccc([N+](=O)[O-])cc2Cl)CC1 | 3.55µM* | 0.3% | ? | ? | -25.1%
Fc1ccc(/C=N/Nc2nc3ccccc3[nH]2)cc1F | 7.94µM* | 8.4% | ? | 48.3 | -24.3%
Cc1[nH]n(-c2ccccc2)c(=O)c1C=NCc1ccco1 | -35.2% | . | 5.7% | . | .
CC(C)C[C@H](NC(=O)[C@@H]1CCCN1C(=O)[C@H](CO)NC(=O)[C@H](Cc1ccccc1)NC(=O)CNC(=O)[C@@H]1CCCN1C(=O)[C@@H]1CCCN1C(=O)[C@@H](N)CCCN=C(N)N)C(=O)O | 15.6% | . | -5.6% | . | .
COc1ccc(CCN(Cc2ccccn2)C(=S)Nc2cccc(C)c2)cc1OC | 10µM* | -3.8% | -1.5% | 0.7 | 10.0%
COc1cc(OC)c(NC(=O)Cc2c(C(=O)O)c(C)cn2C)cc1Cl | . | -4.5% | . | . | .
O=C(/C=C/Nc1ccc(F)c(F)c1)c1ccc(Br)cc1 | 10.2% | -0.3% | -6.2% | -1.9 | -0.3%
NC(=S)Nc1ncc(C(F)(F)F)cc1Cl | 7.08µM* | -5.6% | ? | 11.4 | ?
CC(=O)NC(c1ccc(C)cc1)c1cc(Cl)c2cccnc2c1O (centres undefined) | 1.12µM* | -8.2% | 0.631µM* | 0.9 | 0.0%
Cn1nc([N+](=O)[O-])nc1Sc1cccc2cccnc12 | 11.2µM* | -6.5% | 17.8µM* | ? | -8.8%
CC1(C)C2CCC1(C)C(NC(=O)COC(=O)c1ccc(S(C)(=O)=O)c([N+](=O)[O-])c1)C2 (centres undefined) | . | . | . | -3.4 | .
COc1ccc(-c2ccc(F)cc2)cc1C1C2C=CCC(C)C2C(=O)N1Cc1ccccc1 (centres undefined) | 44.8% | . | -8.1% | -22.3 | .
Cc1ccc(Sc2ccc([N+](=O)[O-])cc2[N+](=O)[O-])nc1 | -43.3% | -4.0% | ? | -19.0 | -64.3%
C#CC(C)OC(=O)Nc1cnccc1C(F)(F)F (centres undefined) | 7.1% | -10.5% | 1.6% | 18.0 | -6.0%
N/C(COc1ccccc1)=N\NC(=O)c1cccnc1Oc1ccccc1 | ? | -11.2% | 1.41µM* | -1.3 | -19.5%
COC(=O)C1=C(C)N(Cc2ccccc2)C(=S)N[C@H]1c1cccc(C(F)(F)F)c1 | 3.55µM* | 4.9% | 10µM* | 24.3 | -3.2%
O=C1c2ccccc2C(=O)c2c1oc(C(F)(F)F)c2C(=O)c1ccccc1 | -7.5% | -1.2% | -13.6% | 4.3 | -7.7%
COc1cccc(O)c1CN1CCC(C(=O)Nc2ccc(-c3cccc(C)c3)cc2)CC1 | 10µM* | -3.5% | 14.1µM* | 0.3 | -63.2%
NC(=S)NNc1cccc(Cl)c1 | 5.62µM* | 2.2% | 15.8µM* | -10.7 | -45.5%
FC(F)Oc1ccc(NC(=S)NCc2cccnc2)cc1 | 17.3% | 6.4% | -18.0% | ? | -53.0%
SMILES | RORgamma inh | ERG Ets-DNA blk | VP16 counter | Giardia killer | a7 integrin act
COc1c(C2=CC(=O)N(C)C2=O)c2c(n1C)C(=O)c1ccccc1C2=O | ? | . | 10µM* | . | .
CC1=C(C)CS(=O)N(S(=O)(=O)c2ccccc2)C1 (centres undefined) | 8.91µM* | 2.3% | 11.2µM* | 4.0 | -7.2%
CC(C)(C)CC(=O)NC(=S)N1CCCCCC1 | 7.94µM* | -1.4% | ? | -5.5 | 4.4%[7.66 µM]
COC(=O)c1nn(-c2ccc(OC)cc2)c(=O)cc1O | 4.3% | -1.5% | -9.7% | -4.8 | 16.2%
COc1cc(/C=C2/C(=N)N3C=CSC3=NC2=O)ccc1OCCCOc1c(C)cccc1C | 11.2µM* | -1.0% | ? | 0.3 | -15.1%
NC(=O)c1ccccc1N/C=C/C(=O)c1ccc(Cl)cc1Cl | 0.631µM* | -0.6% | 3.98µM* | ? | 4.0%
C/C(CC(=O)Nc1c(Cl)cccc1C(F)(F)F)=N\NC(=O)c1cnccn1 | . | 2.9% | . | 29.0 | 26.4%
CC(C)(C)c1n[nH]c(=S)n(/N=C/c2cccs2)c1=O | 10µM* | 6.8% | 15.8µM* | 18.3 | 13.0%
Cc1ccccc1NC1=NC(=S)N(c2ccccc2)C12CCCCC2 | 3.55µM* | -2.7% | ? | -1.5 | 0.0%
COc1ccccc1Nc1nc(C)cs1 | 11.2µM*! | -0.1% | ? | -3.6 | 25.9%
COCC(=O)N1CCC2(CCCN(Cc3nccs3)C2)CC1 | -6.8% | . | 7.2% | . | .
COc1ccc(NC(=O)C(=O)Nc2cccc3ccccc23)c(OC)c1 | -24.0% | 0.5% | -9.5% | 6.2 | -5.1%
NS(=O)(=O)c1ccc(NC(=S)NCc2ccccc2Cl)cc1 | -1.7% | 1.1% | 18.1% | -16.5 | 6.9%
COc1ccc(/C=N/NC(=O)c2cc(-c3ccccc3OC)nc3ccccc23)cc1COC(C)=O | 9.7% | -0.2% | 8.2% | 13.9 | -4.7%
CCN(c1ccccc1)S(=O)(=O)c1ccc(NC(=O)c2cc(=O)c3cc(C)cc(C)c3o2)cc1 | . | 3.2% | . | . | .
Cc1ccc(NC(=O)CN(C)C(=O)C2CC(=O)N(Cc3ccccc3)C2)cc1 (centres undefined) | 14.9% | 4.1% | -8.1% | -12.5 | 36.0%
CC(C)(C)c1ccc(CN2N=Nc3ccccc3S2(=O)=O)cc1 | 23.0% | -3.9% | 1.58µM* | 3.3 | -76.0%
O=C(N/N=C/c1ccc([N+](=O)[O-])o1)C(O)c1ccccc1 (centres undefined) | 3.4% | -6.8% | -26.5% | -84.0* | -74.1%
O=C(NCCOc1ccccc1)c1ccc2c(c1)OCO2 | 5.01µM* | -1.0% | ? | -1.6 | 3.5%
O=C(NNc1nc2c(F)cc(F)cc2s1)c1ccccc1 | 5.01µM* | 7.1% | ? | -16.0 | 8.4%
CCOc1ccc(S(=O)(=O)Nc2cnc3ccccc3c2)cc1 | ? | -1.3% | 6.31µM* | -15.7 | -45.2%
Cc1ccc2[nH]c3nc(CCCn4ccnc4-c4ccccc4)nnc3c2c1 | 8.7%[10 µM] | . | -8.3%[10 µM] | . | .
CC(=O)OCCN(C)c1cc(SC(C)C)c2nonc2c1[N+](=O)[O-] | ? | 0.0% | 29.2% | 15.8 | -17.6%
O=C(Nc1nc2ccccc2[nH]1)c1ccc(F)c(S(=O)(=O)N2CCOCC2)c1 | 14.1µM* | -2.9% | ? | -23.8 | 26.2%
CC/C(C)=N/NC(=S)NCc1ccco1 | 10µM* | -3.6% | ? | -9.2 | -7.2%
Fc1ccc(-c2csc(N3CCC(c4ccccc4)C3)n2)cc1 (centres undefined) | -42.6% | 11.1% | 4.8% | 2.6 | 17.0%
